Laboratory results reported in the supplement of paper PMC11417369.
In all, about 25,000 sequences were measured (“ln(normalized median fluorescence intensity)”: median about 7.1, highest 2% from about 10 on). This is one part of a sample in which the highest values are shown more often than they occur.

System: PfSIP2 AP2 domain 1 (GST-tagged)
Test: gcPBM binding intensity (ln(normalized median fluorescence intensity)); higher = stronger DNA binding
Method in brief: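 Binding intensity is defined as the maximum Masliner-normalised natural-log median intensity across replicate spots for either probe orientation. It was measured on an Agilent 4 × 180k array of primer-extended double-stranded 36-bp intergenic genomic probes and negative controls, to which GST-tagged P. falciparum DNA-binding domains made in E. coli were applied for 1 h in 1× PBS with 1% milk, 0.2 mg/ml BSA, 0.5% salmon testes DNA and 0.03% Triton X-100. Detection was by Alexa488 anti-GST antibody and scanning at 488 nm.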

Sequence	gcPBM binding intensity (ln)
CGCGCACCCAGACACACACACACACCCATATATATA [CACACA_site2203]	10.8
GGTGCACCCATATACACACACAAATACAATGATAAA [CACACA_site1132]	12.4
CCTTTATAAAAAAGTAGTACACAATGAATTTATAAT [XGTACX_site5523]	7.1
AATTATGCACAAATCACACATATAAAATAAAAAGTG [CACACA_site4474]	7.87
TATATATGCATTAAAGTGTTTTTTTTTTTTTTTTTT [CACACA_negctrl_site1353]	7.72
TATATAATATATATAGTGCATAAGTTCAAAAGAATA [GTGCAC_site9805]	8.73
AGGATAAAAGTTATGGTGCATTAACCTATTTAAATA	10.2
TTTTTTATAAATCAAATGAAAAATAAACTATTCAGA [CACACA_negctrl_site1568]	6.59
TTTTTTAAATATTATTTTTATGAGTAAATATATTAT [GTGCAC_negctrl_site277]	6.71
TTTTGCAATAATGTTGCACACTAAATAGTCATATAT [CACACA_site7977]	7.61
AGGTATATATTACAAGTGCACTGTAAAATTAAAATT	10.7
AATTTATATAATTTTGTGCACAATATTCATGTATAT	8.93
AATCAAAGCCCACATACACACACATATATATATATA [CACACA_site7987]	9.39
GCACAAATATATATATATATATATATATATATATAT [GTGCAC_negctrl_site661]	9.36
ATATTTTTATTTAAATCACATCATTTTGTTTATTTG [CACACA_negctrl_site1056]	6.95
ATTATGTACAAAATGGTGCAATATTATACATATATA [GTGCAC_site9468]	10.4
TAAATATAACAGAATAATATGTGGATTAATAAATGA [CACACA_negctrl_site438]	6.81
AATAGAAAAAAATAAGTGCATTTTGGTATTCATCAT [GTGCAC_site9614]	8.14
CGCACCCACAGACACACACACACATATATATATATA [CACACA_site2202]	9.47
GAAAATTTAAAAAGAGTGCATTATATGTTTGAATAT [GTGCAC_site9564]	9.18
TAAACATAAATATGCACACATATACAGATATTCATA [CACACA_site5471]	7.04
ATATATAAAAAATGTGGTACATTCATTTATTATACA [XGTACX_site3495]	6.96
GTATTATTTTATGATGCATGTGTATTTCATATATGC [TGCATGCA_site660]	6.98

Sequence	gcPBM binding intensity (ln)
TATATATATATGTGCACACATAAAGATATTATTTTT [CACACA_site3733]	9.51
ACATGAATATATACACGTACATATATACATATATAT [XGTACX_site5872]	7.42
GTATTCATGCTAAAGGTGCAATAATTTTTATAATAA [GTGCAC_site9603]	10.9
ATCACAAAATGGAATGTTCTATGATATATATGTATA [XGTACX_negctrl_site460]	7.02
GTGTATTTTCTGCGCACACACATGCAAAAAGAAATA [CACACA_site1148]	8.26
ATATATTTAAAAAAATGTACAAATCATAAATGCAAG [XGTACX_site4230]	7.07
CAAAAGGATAGGCACACACACACACCCATATATATA [CACACA_site2199]	7.55
AAATATATTTTACATTGTACATGAATAAACTATAAA [XGTACX_site2080]	7.05
TATTGTATATAATAAACACACAATATTAAAAATATA [CACACA_site1057]	6.8
ATATATATTATATAGTGTACCTATGTATAATAATAT [XGTACX_site1683]	7.16
TATATATAATTCATACATTTTAAATATATTTATTTA [CACACA_negctrl_site840]	7.01
TGCCCTTTGGTTATAACACACATGCACACGTAAATA [CACACA_site7750]	7.71
GAAATGTGATAATATACACACACGCATATATATATA [CACACA_site4332]	9.04
CATATAAGACAAAAGGTGCAATTTTAATGCTTTTAT [GTGCAC_site9432]	9.98
AAATATTTATAAATTGCACACAAATAATAACATTAT [CACACA_site8737]	7
ATATAAACAAAGCAGTGCACGTAAACAAAACATATA [CACACA_negctrl_site1076]	10.4
ATCTTTCAATAATTCACACATATATATATATATATA [CACACA_site4598]	9.91
ATATACATATCAATGTAATATTATATACTTTTTTAG [CACACA_negctrl_site816]	6.77
ATTATATAACAAAATAGTACATATATTTATTACATC [XGTACX_site336]	6.99
ATCATATATTATTTATGTACTTATTTATAATAATAT [XGTACX_site8257]	7.06
TCTACAAAATTATCATGTACATATTATTATAATTAT [XGTACX_site6585]	7.28
ATCTTATATCGTAGAGATTTTTTTTTTTTTTCATTT [XGTACX_negctrl_site140]	6.7
